According to the supplement of paper PMC10849652:
Targets with a hit are over-represented here; the source holds about 7,900 in all. About 0.6% of all pairs of compound and target were hits. A number with no mark means an inactive call.

Compound: NCC(=O)Nc1ccc(-n2nc(C(F)(F)F)cc2-c2ccc3c(ccc4ccccc43)c2)cc1
Test: log2 fold change, soluble protein after heating vs DMSO (PISA); higher = thermal stabilisation; K562 cells, 10 uM, 30 min; active = over 0.2 and 3.5 SD of the protein, either way, in both replicates (recomputed)
Method in brief: (§1)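 K562 cells at 2×10^6 cells/mL were exposed to 10 μM compound for 30 min, then aliquots were heated for 3 min across 48°C-58°C, pooled, and extracted in PBS containing 0.5% NP-40 at 4°C. The supernatant after 21,000xg for 90 min was taken as soluble protein and measured by TMTpro 16plex LC-MS/MS with channel sums equalised. Thermal stability is reported relative to control samples, with values from duplicates. Fold changes are given on a log2 scale.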

Chain of UniProt P05771 (P05771 whole entry, looked up): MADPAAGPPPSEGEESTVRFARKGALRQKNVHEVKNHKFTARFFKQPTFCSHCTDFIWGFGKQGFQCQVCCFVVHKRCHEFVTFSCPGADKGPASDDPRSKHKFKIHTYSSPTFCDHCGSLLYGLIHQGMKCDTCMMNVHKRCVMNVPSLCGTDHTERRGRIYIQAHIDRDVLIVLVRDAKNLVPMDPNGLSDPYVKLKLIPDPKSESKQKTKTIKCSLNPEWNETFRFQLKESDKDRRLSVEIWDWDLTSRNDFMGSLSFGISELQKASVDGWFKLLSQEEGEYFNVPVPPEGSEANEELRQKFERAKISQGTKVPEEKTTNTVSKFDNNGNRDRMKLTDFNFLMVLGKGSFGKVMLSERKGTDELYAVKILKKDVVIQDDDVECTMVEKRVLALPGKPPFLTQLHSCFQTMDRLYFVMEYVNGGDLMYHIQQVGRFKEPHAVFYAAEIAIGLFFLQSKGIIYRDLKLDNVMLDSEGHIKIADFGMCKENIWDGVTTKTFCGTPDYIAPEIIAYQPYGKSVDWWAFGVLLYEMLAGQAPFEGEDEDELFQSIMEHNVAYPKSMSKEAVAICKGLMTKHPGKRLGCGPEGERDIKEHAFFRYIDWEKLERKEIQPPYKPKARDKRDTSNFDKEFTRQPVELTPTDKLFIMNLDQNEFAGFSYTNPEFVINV
Chain of UniProt Q16822 (Q16822 whole entry, looked up): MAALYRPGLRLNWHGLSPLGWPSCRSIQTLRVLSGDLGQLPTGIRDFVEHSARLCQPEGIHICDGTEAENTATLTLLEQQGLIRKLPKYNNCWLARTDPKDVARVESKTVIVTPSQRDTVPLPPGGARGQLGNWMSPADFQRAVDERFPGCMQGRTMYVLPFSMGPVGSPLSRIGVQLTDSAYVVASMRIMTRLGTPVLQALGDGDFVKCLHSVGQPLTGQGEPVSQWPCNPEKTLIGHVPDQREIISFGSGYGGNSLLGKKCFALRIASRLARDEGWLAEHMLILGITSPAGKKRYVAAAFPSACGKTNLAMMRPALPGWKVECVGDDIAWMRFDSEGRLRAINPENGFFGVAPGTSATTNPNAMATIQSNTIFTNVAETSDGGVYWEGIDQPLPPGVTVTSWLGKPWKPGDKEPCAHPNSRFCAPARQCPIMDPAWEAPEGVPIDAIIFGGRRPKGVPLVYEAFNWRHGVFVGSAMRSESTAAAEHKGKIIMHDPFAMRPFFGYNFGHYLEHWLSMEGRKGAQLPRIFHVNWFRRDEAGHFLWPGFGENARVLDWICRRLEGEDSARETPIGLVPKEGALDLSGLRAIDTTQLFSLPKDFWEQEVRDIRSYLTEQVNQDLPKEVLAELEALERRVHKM
Chain of UniProt P53801 (P53801 whole entry, looked up): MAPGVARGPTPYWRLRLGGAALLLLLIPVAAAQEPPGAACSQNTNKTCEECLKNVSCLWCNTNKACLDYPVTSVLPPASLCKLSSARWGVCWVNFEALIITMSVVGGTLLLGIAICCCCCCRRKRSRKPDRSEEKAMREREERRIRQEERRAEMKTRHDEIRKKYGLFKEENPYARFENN
Chain of UniProt P48556 (P48556 whole entry, looked up): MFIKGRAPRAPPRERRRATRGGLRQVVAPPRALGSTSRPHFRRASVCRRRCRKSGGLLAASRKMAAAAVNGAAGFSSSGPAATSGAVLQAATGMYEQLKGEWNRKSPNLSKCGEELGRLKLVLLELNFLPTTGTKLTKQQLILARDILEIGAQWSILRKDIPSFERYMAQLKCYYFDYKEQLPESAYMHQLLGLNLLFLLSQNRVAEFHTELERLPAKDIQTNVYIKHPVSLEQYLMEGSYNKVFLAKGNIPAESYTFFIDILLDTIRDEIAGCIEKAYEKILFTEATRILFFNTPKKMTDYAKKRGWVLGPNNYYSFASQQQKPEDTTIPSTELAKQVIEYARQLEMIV
Chain of UniProt Q14997 (Q14997 whole entry, looked up): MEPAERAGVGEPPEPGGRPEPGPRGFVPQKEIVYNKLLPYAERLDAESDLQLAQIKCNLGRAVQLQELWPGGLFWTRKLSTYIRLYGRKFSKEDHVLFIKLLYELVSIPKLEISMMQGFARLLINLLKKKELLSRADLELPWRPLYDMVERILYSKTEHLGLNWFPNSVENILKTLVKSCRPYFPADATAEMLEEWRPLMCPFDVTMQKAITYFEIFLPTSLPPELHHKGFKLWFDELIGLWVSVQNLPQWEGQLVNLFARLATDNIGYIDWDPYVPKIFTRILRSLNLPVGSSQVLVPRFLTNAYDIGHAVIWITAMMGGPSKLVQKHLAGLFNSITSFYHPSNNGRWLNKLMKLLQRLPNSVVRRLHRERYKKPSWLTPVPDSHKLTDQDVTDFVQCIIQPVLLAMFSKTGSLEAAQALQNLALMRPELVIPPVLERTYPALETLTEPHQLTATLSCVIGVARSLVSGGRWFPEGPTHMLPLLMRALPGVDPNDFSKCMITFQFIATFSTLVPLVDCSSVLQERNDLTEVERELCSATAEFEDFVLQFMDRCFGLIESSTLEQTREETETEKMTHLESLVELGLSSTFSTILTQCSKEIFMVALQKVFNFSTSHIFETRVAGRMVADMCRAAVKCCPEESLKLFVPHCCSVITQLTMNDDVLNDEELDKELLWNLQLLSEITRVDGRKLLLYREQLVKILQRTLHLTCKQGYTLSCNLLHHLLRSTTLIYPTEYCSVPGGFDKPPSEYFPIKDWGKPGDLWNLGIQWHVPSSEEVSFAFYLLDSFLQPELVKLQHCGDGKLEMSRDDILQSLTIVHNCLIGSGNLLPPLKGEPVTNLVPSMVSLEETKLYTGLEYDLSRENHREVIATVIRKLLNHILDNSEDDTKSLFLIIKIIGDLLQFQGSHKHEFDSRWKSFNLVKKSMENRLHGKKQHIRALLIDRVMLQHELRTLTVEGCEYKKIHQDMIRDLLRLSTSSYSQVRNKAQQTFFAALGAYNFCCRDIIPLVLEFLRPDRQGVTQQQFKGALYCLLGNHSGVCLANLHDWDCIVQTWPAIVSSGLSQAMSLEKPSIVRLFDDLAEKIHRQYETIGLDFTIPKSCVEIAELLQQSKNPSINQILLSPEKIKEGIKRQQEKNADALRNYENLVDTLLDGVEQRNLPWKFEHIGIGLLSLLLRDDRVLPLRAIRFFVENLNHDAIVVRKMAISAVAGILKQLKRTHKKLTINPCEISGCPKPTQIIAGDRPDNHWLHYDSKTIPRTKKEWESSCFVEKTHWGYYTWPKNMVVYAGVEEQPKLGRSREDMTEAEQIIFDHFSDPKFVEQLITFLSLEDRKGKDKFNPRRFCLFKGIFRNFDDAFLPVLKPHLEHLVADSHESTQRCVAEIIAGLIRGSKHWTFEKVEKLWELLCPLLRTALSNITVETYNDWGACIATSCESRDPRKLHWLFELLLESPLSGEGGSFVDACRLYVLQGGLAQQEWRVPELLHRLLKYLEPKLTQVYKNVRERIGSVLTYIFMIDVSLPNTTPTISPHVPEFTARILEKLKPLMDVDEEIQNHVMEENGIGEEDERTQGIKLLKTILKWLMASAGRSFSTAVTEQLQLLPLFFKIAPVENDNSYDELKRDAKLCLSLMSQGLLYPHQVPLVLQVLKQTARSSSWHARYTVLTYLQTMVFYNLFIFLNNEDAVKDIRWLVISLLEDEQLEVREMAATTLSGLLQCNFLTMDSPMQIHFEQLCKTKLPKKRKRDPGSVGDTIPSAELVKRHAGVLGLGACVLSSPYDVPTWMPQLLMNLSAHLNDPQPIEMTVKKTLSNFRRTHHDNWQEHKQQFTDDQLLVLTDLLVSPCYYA
Chain of UniProt O15162 (O15162 whole entry, looked up): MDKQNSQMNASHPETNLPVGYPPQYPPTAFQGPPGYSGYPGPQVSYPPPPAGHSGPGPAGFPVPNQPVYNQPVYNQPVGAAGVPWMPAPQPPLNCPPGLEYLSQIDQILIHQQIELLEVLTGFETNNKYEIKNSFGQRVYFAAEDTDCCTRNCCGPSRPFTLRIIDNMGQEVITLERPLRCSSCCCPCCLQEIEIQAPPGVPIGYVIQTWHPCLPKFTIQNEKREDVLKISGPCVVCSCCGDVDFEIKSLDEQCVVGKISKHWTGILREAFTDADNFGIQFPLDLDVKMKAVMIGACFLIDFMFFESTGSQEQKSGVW
Chain of UniProt Q9P2B2 (Q9P2B2 whole entry, looked up): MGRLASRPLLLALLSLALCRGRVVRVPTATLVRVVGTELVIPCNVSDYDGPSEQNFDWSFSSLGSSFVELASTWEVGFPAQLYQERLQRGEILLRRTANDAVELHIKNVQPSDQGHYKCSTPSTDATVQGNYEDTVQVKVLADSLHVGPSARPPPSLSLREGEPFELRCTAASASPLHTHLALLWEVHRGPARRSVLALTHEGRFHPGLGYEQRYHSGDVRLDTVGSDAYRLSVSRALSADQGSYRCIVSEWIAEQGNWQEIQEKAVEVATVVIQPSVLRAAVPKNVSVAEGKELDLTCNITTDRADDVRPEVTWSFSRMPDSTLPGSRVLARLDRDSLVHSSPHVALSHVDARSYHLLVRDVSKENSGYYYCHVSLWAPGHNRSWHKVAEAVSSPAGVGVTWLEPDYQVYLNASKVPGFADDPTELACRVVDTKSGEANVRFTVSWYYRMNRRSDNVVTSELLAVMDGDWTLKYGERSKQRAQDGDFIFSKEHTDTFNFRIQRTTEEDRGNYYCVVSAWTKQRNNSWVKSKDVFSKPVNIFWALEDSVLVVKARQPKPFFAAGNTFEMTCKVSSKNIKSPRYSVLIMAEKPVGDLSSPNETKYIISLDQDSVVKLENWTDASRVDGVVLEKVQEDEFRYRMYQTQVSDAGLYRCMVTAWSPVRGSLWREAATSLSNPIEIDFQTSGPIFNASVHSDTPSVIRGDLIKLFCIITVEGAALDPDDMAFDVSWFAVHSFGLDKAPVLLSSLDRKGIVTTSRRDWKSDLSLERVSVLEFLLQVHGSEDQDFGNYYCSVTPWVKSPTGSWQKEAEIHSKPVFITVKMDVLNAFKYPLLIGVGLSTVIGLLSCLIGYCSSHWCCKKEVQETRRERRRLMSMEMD
Chain of UniProt Q9Y2Y1 (Q9Y2Y1 whole entry, looked up): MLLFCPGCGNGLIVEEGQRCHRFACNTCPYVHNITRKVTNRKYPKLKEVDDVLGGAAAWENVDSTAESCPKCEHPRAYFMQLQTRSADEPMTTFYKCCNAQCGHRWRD

**Q.** For PYGB (UniProt P11216), which log2 fold change is on record?
**A.** -0.041

**Q.** For PRKCB isoform 2 (UniProt P05771), which log2 fold change is on record?
**A.** -0.058

**Q.** Which log2 fold change does the source give for PCYT1B (UniProt Q9Y5K3) here?
**A.** -0.03

**Q.** For PRPSAP2 (UniProt O60256), which log2 fold change is on record?
**A.** 0.034

**Q.** Which log2 fold change does the source give for POGLUT1 (UniProt Q8NBL1) here?
**A.** -0.102

**Q.** Which log2 fold change does the source give for PSMC2 (UniProt P35998) here?
**A.** 0.091

**Q.** For PDE4DIP isoform 4 (UniProt Q5VU43), which log2 fold change is on record?
**A.** 0.011

**Q.** PCGF2 (UniProt P35227) was tested. Which log2 fold change did it give?
**A.** -0.025

**Q.** Which log2 fold change does the source give for POLR3K (UniProt Q9Y2Y1) here?
**A.** 0.057

**Q.** For PTTG1IP (UniProt P53801), which log2 fold change is on record?
**A.** 0.065

**Q.** With PPP6R1 (UniProt Q9UPN7) as the target, how does the log2 fold change read?
**A.** 0.011

**Q.** With PIGG (UniProt Q5H8A4) as the target, how does the log2 fold change read?
**A.** 0.052

**Q.** Which log2 fold change does the source give for POLR2K (UniProt P53803) here?
**A.** 0.053

**Q.** How did the log2 fold change turn out when PRKAR2B (UniProt P31323) was run?
**A.** 0.016

**Q.** How did the log2 fold change turn out when PSME4 (UniProt Q14997) was run?
**A.** -0.03

**Q.** Which log2 fold change does the source give for PPP1R35 (UniProt Q8TAP8) here?
**A.** -0.002

**Q.** How did the log2 fold change turn out when PMPCA (UniProt Q10713) was run?
**A.** -0.053

**Q.** With PPP1CA (UniProt P62136) as the target, how does the log2 fold change read?
**A.** -0.02

**Q.** PLSCR1 (UniProt O15162) was tested. Which log2 fold change did it give?
**A.** -0.068

**Q.** PDS5A (UniProt Q29RF7) was tested. Which log2 fold change did it give?
**A.** 0.018

**Q.** With PGGT1B (UniProt P53609) as the target, how does the log2 fold change read?
**A.** -0.021

**Q.** With PKN2 (UniProt Q16513) as the target, how does the log2 fold change read?
**A.** -0.021

**Q.** For PMM2 (UniProt O15305), which log2 fold change is on record?
**A.** -0.024

**Q.** For PLCG1 isoform 2 (UniProt P19174), which log2 fold change is on record?
**A.** -0.109

**Q.** Which log2 fold change does the source give for PISD (UniProt Q9UG56) here?
**A.** 0.045

**Q.** With PPIL2 (UniProt Q13356) as the target, how does the log2 fold change read?
**A.** -0.1

**Q.** How did the log2 fold change turn out when PCK2 (UniProt Q16822) was run?
**A.** -0.013

**Q.** With PSMC6 (UniProt P62333) as the target, how does the log2 fold change read?
**A.** 0.075

**Q.** For PSMD8 (UniProt P48556), which log2 fold change is on record?
**A.** 0.009

**Q.** How did the log2 fold change turn out when PPP2R5E (UniProt Q16537) was run?
**A.** -0.09

**Q.** How did the log2 fold change turn out when PRKCE (UniProt Q02156) was run?
**A.** -0.078

**Q.** For PIR (UniProt O00625), which log2 fold change is on record?
**A.** -0.024

**Q.** With PELO (UniProt Q9BRX2) as the target, how does the log2 fold change read?
**A.** -0.174

**Q.** For PTGFRN (UniProt Q9P2B2), which log2 fold change is on record?
**A.** 0.014

**Q.** For PTGR2 (UniProt Q8N8N7), which log2 fold change is on record?
**A.** -0.164

**Q.** For QKI (UniProt Q96PU8), which log2 fold change is on record?
**A.** -0.084

**Q.** Which log2 fold change does the source give for PARP16 isoform 3 (UniProt Q8N5Y8) here?
**A.** -0.036

Compound: Nc1ccccc1NC(=O)c1ccc(CNC(=O)OCc2cccnc2)cc1 [entinostat]
Test: as above
Method in brief: as §1

**Q.** With PYGB (UniProt P11216) as the target, how does the log2 fold change read?
**A.** -0.003

**Q.** How did the log2 fold change turn out when PRKCB isoform 2 (UniProt P05771) was run?
**A.** 0.045

**Q.** With PCYT1B (UniProt Q9Y5K3) as the target, how does the log2 fold change read?
**A.** 0.043

**Q.** How did the log2 fold change turn out when PRPSAP2 (UniProt O60256) was run?
**A.** -0.109

**Q.** With POGLUT1 (UniProt Q8NBL1) as the target, how does the log2 fold change read?
**A.** -0.01

**Q.** PSMC2 (UniProt P35998) was tested. Which log2 fold change did it give?
**A.** -0.025

**Q.** For PDE4DIP isoform 4 (UniProt Q5VU43), which log2 fold change is on record?
**A.** 0.015

**Q.** PCGF2 (UniProt P35227) was tested. Which log2 fold change did it give?
**A.** 0.114

**Q.** With POLR3K (UniProt Q9Y2Y1) as the target, how does the log2 fold change read?
**A.** 0.009

**Q.** PTTG1IP (UniProt P53801) was tested. Which log2 fold change did it give?
**A.** 0.12

**Q.** For PPP6R1 (UniProt Q9UPN7), which log2 fold change is on record?
**A.** -0.018

**Q.** With PIGG (UniProt Q5H8A4) as the target, how does the log2 fold change read?
**A.** 0.039

**Q.** With POLR2K (UniProt P53803) as the target, how does the log2 fold change read?
**A.** -0.01

**Q.** With PRKAR2B (UniProt P31323) as the target, how does the log2 fold change read?
**A.** 0.027

**Q.** PSME4 (UniProt Q14997) was tested. Which log2 fold change did it give?
**A.** 0.011

**Q.** With PPP1R35 (UniProt Q8TAP8) as the target, how does the log2 fold change read?
**A.** -0.06

**Q.** With PMPCA (UniProt Q10713) as the target, how does the log2 fold change read?
**A.** -0.018

**Q.** For PPP1CA (UniProt P62136), which log2 fold change is on record?
**A.** -0.012

**Q.** PLSCR1 (UniProt O15162) was tested. Which log2 fold change did it give?
**A.** -0.212

**Q.** For PDS5A (UniProt Q29RF7), which log2 fold change is on record?
**A.** 0.306

**Q.** How did the log2 fold change turn out when PGGT1B (UniProt P53609) was run?
**A.** -0.047

**Q.** With PKN2 (UniProt Q16513) as the target, how does the log2 fold change read?
**A.** 0.105

**Q.** Which log2 fold change does the source give for PMM2 (UniProt O15305) here?
**A.** -0.004

**Q.** How did the log2 fold change turn out when PLCG1 isoform 2 (UniProt P19174) was run?
**A.** 0.04

**Q.** PISD (UniProt Q9UG56) was tested. Which log2 fold change did it give?
**A.** -0.047

**Q.** Which log2 fold change does the source give for PPIL2 (UniProt Q13356) here?
**A.** 0.059

**Q.** Which log2 fold change does the source give for PCK2 (UniProt Q16822) here?
**A.** 0.005

**Q.** PSMC6 (UniProt P62333) was tested. Which log2 fold change did it give?
**A.** -0.015

**Q.** With PSMD8 (UniProt P48556) as the target, how does the log2 fold change read?
**A.** -0.009

**Q.** How did the log2 fold change turn out when PPP2R5E (UniProt Q16537) was run?
**A.** -0.021

**Q.** With PRKCE (UniProt Q02156) as the target, how does the log2 fold change read?
**A.** 0.01

**Q.** How did the log2 fold change turn out when PIR (UniProt O00625) was run?
**A.** -0.022

**Q.** Which log2 fold change does the source give for PELO (UniProt Q9BRX2) here?
**A.** 0.058

**Q.** Which log2 fold change does the source give for PTGFRN (UniProt Q9P2B2) here?
**A.** -0.071

**Q.** How did the log2 fold change turn out when PTGR2 (UniProt Q8N8N7) was run?
**A.** -0.05

**Q.** With QKI (UniProt Q96PU8) as the target, how does the log2 fold change read?
**A.** 0.006

**Q.** PARP16 isoform 3 (UniProt Q8N5Y8) was tested. Which log2 fold change did it give?
**A.** 0.053
